# This is a sample that favours compounds with a hit; in the whole collection about 17% have one here.
# DT40 TDP1 no CPT = qHTS for Inhibitors of human tyrosyl-DNA phosphodiesterase 1 (TDP1): qHTS in cells in absence of CPT; DT40 Tdp1-/- hTDP1 cells, no CPT, ATP luminescence, 48 h; Potency, µM (top dose mostly 46.2 µM), for the others: top-dose activity change, negative = growth inhibition, hits mostly inhibitors; 420,000 compounds, 15% hits; also: % is scaled to controls: 0 for no effect and ±100 for the full control effect; nearly all actives have a fitted effect of over 55% in size
#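 Cells were dispensed at 400 per well, compounds added by pin tool, plates incubated ≥48 hr at 37 °C, then CellTiter-Glo added for 30 min at room temperature before luminescence reading. Line: DT40 Tdp1-/- complemented with hTDP1; camptothecin omitted.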
# HepG2 tox = counter-screen for TGF-b inhibitors: cytotoxicity in HepG2 cells; HepG2 CAGA-GFP viability, ATP luminescence, 18 h; Potency, µM (highest dose often 46.1 µM), for the others: at the top dose activity change, negative = cytotoxicity, most hits filed as cytotoxic; 410,000 compounds, 0.76% hits; AID 588856
#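 HepG2 CAGA-GFP cells (1000/well, DMEM with 1% FBS) received compound, then TGF-beta at 500 pg/mL final, and were incubated 18 hours at 37 degrees C. Viability was read by CellTiter-Glo luminescence. Media-only wells were set as complete cell-killing and DMSO as no toxicity.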
# HT1080NT lethal = kills 2HG-producing HT-1080-NT fibrosarcoma cells | HT-1080-NT fibrosarcoma viability, CellTiter-Glo ATP luminescence, 48 h | Potency, µM (series often up to 46.1 µM), without a hit: at the highest dose activity, negative = less viability, usual class: cytotoxic | AID 686970 | 360,000 compounds, 1.6% hits;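 also: NT is the 2HG producing partner of a matched IDH1 knockdown line; 0% = DMSO-treated cells and -100% = media-only wells without cells; nearly all actives have a fitted effect of over 55% in size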
#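 A 48-hour cytotoxicity screen used HT-1080-NT cells plated 2 hours before compound delivery. ATP-based CellTiter-Glo luminescence measured viability, normalized to DMSO and no-cell controls.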
# HT1080 IDH1KD tx = kills HT-1080 cells with IDH1 knockdown; 360,000 compounds, 2% hits; Potency, µM (titrated, usually from 46.1 µM), for the others: at the top dose activity, negative = toxicity, usual class: cytotoxic; AID 686971; HT-1080 IDH1 knockdown viability, ATP luminescence, 48 h;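 also: 0% = DMSO wells and -100% = cell-free medium wells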
#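 % activity derives from luminescence (CellTiter-Glo), normalised to DMSO and no-cell wells. HT-1080-IDH1KD cells, 750/well, had 48 h compound exposure at 37 °C.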
# TGFb inhibitor = inhibitors of TGF-b signaling; AID 588855; 410,000 compounds, 1.2% hits; Potency, µM (doses to about 46.1 µM), without a hit: at the top dose activity, negative = inhibition, actives largely listed as inhibitors; HepG2 CAGA-GFP TGF-b/SMAD3 reporter, GFP fluorescence, 18 h; TGF-beta stimulated, 500 pg/mL final; also: % is scaled to controls: 0 for no effect and ±100 for the full control effect; nearly all actives have a fitted effect of over 65% in size
#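 TGF-beta reporter screen: HEPG2 CAGA-GFP, 1% FBS, 500 pg/mL TGF-beta final, 18 h; per-cell GFP summed per well; curves fitted and categorized by class.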
# TDP1 cell CPT = growth inhibition of DT40 Tdp1-/-;hTDP1 cells with camptothecin (screen for TDP1 inhibitors); chicken DT40 Tdp1-/-;hTDP1 cells + 20 nM CPT, ATP luminescence, 48 h; 420,000 compounds, 12% hits; Potency, µM (highest dose often 46.2 µM), without a hit: at the top dose activity change, negative = growth inhibition, hits mostly inhibitors; AID 686979; also: % is scaled to controls: 0 for no effect and ±100 for the full control effect; nearly all actives have a fitted effect of over 55% in size
#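 Cell growth measured by CellTiter-Glo luminescence after a minimum 48 h, 37 C compound exposure with 20 nM CPT in Tdp1-knockout DT40 cells stably expressing hTDP1, seeded 400/well; qHTS titration format.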
# The depositor's hits bear a star; ? = inconclusive; · = no result given; ! = not confirmed by another sample; [ ] = remark or other dose. Calls follow the shape of the dose curve; as a rule, active = well fitted curve in the direction sought with a large enough effect; inconclusive = small, poorly fitted or top-dose-only effect, or another doubt; inactive = no such curve, though single readings can be large; an effect the other way counts as inactive or inconclusive. Potency is read from the fitted curve at half-maximal effect.
SMILES,DT40 TDP1 no CPT,HepG2 tox,HT1080NT lethal,HT1080 IDH1KD tx,TGFb inhibitor,TDP1 cell CPT
Cc1ccc(N2C(=O)c3ccccc3C2=O)cc1,6.8%,9.0%,10.3%,0.7%,?,4.3%
Cc1nn(-c2ccccc2)c(-n2cccc2)c1C(=O)N1CCN(c2ccccc2)CC1,23.1µM*,-2.4%,·,·,?,?
CCC[C@H]1CN(c2ccc(Br)cc2)C(=O)[C@@H]1CC(=O)Nc1ccccc1,?,-24.6%,-2.2%,-1.6%,2.5%,?
CCOc1ccc(C(C)=O)cc1CSc1nc(C)cc(C)n1,7.3%,-11.2%,5.5%,-2.7%,-4.2%,?
CCN(CC)c1ccc(NC(=O)C(NS(=O)(=O)c2cccs2)C(C)C)c(C)c1 (stereo not drawn),20.6µM*,-21.8%,·,·,4.4%,20.6µM*
CC(C)c1nn2c(=O)cc(COC(=O)CNC(=O)c3ccccc3)nc2s1,-13.4%,-0.7%,·,·,?,-22.5%
COC(=O)CNC(=O)COC(=O)Cc1ccc(Cl)cc1,17.2%,24.4%,5.3%,-3.2%,10.6%,0.5%
CN(C[C@H](Cc1ccccc1)N(C[C@H](Cc1ccccc1)N(CCc1cc(C(F)(F)F)cc(C(F)(F)F)c1)N=O)N=O)N=O,20.6µM*,5.0%,11.2%,9.5%,?,?
COc1ccc(OCc2ccc(-c3nc(C#N)c(N4CCC(C(N)=O)CC4)o3)o2)cc1,?,-24.9%,·,·,1.9%,?
Cc1ccc(-n2c(C)cc(C(=O)COC(=O)c3ccc[nH]c3=O)c2C)cc1,?,-1.3%,-3.3%,-1.9%,3.5%,-17.9%
Oc1cc(O)cc(/C=C/c2ccc(O)c(O)c2)c1,0.651µM*,-23.7%,?,?,0.6%,10.3µM*!
Cc1c(C)n2c(SCC(=O)N3CCN(c4ccccc4)CC3)nnc2[nH]c1=O,22.6%,-2.4%,4.5%,2.8%,?,-22.4%
Cc1ccc(NC(=O)COc2coc(CN3CCc4ccccc4C3)cc2=O)c(C)c1,?,4.6%,-8.5%,-0.7%,-17.6%,?
C/C(=N\NC(=O)c1cc(-c2ccc(C)s2)[nH]n1)c1ccco1,18.4µM*,-9.9%,-4.7%,-4.4%,-16.6%,?
CCC(C)c1ccc(O[C@@H]2O[C@H](CO)[C@@H](O)[C@H](O)[C@H]2NC(C)=O)cc1 (stereo partly drawn),4.6%[9.04 µM],·,·,·,·,-5.3%[9.04 µM]
CC1CCN(C(=O)c2cc3nc(-c4ccccc4)cc(-c4ccccc4)n3n2)CC1,29.1µM*,-9.7%,-5.2%,1.0%,4.6%,16.4µM*
Cc1ccc(F)c(C2C3C=CCC(C)C3C(=O)N2Cc2ccccc2)c1 (stereo not drawn),·,-99.9%,·,·,?,·
Cn1c(=O)[nH]c(=O)c2c1nc(SCC(O)CCl)n2Cc1ccccc1 (stereo not drawn),?,1.2%,-9.1%,-11.2%,-1.0%,11.6µM*
Cc1cc(C(=O)Nc2ccncc2)ccc1[N+](=O)[O-],14.6µM*,-3.1%,10.1%,4.6%,4.3%,?
O=C1O[C@@H](c2ccccc2)C[C@@H](O)C(=O)CCc2ccccc21,?,·,13.2%,1.2%,·,-14.2%
Cc1cc(C)c2c(ccc3ccccc32)n1,-14.4%,1.0%,9.0%,18.7%,-36.6%,2.3%
Cc1sc2ncn(CCC(=O)O)c(=O)c2c1C,11.6%,5.1%,2.5%,14.2%,10.8%,-11.5%
CCCCCC(=O)NNC(=S)NC(=O)c1cccc([N+](=O)[O-])c1,13µM*,-12.9%,-2.2%,-9.8%,-8.2%,14.6µM*
Cc1nnsc1C(=O)NCC1Cc2cccc(-c3ncccn3)c2O1 (stereo not drawn),-0.3%,·,·,·,·,20.4%[9.04 µM]
COc1ccc(C2CC3(CC(C)(C)NC(=S)N3)Oc3cc(O)cc(C)c32)cc1 (stereo not drawn),8.2µM*,-25.2%,5.8%,4.3%,15.3%,9.2µM*
SMILES,DT40 TDP1 no CPT,HepG2 tox,HT1080NT lethal,HT1080 IDH1KD tx,TGFb inhibitor,TDP1 cell CPT
CC(=O)C1=C(c2ccc(Cl)c(Cl)c2)N(C(C)=O)n2c(nnc2-c2ccccc2)S1,?,6.1%,·,·,?,?
COc1ccc(N2CCN(C(CNS(=O)(=O)c3ccc4c(c3)OCCO4)c3ccco3)CC2)cc1 (stereo not drawn),?,-40.8%,-9.3%,-14.1%,0.0%,13µM*
Cc1cc(C)nc(NC(N)=NC2CCCCC2)n1,11.6µM*,-30.1%,0.1%,-27.1%,-8.0%,14.6µM*
Cc1ccc2c(CNCc3ccc(C)o3)c(C(=O)O)n(Cc3ccccc3C)c2c1,?,-20.5%,·,·,-11.7%,?
COc1ccc(C(=O)Oc2c(Sc3ccc(Cl)cc3)c(C)nn2C(C)(C)C)cc1OC,?,-15.0%,·,·,-28.1%,23.1µM*
O=C(/C=C/Nc1cccc(C(F)(F)F)c1)c1ccco1,-13.6%,-8.8%,9.6%,5.6%,-8.7%,15.5%
COC(=O)[C@@H](NC(=O)N1CCC(C)CC1)C(C)C,-3.7%,0.447µM*,18.9%,12.4%,4.1%,-8.1%
Cc1cc(=O)oc2c1ccc1oc(/C(=N/O)c3ccccc3)c(C)c12,25.9µM*,-37.3%,?,?,?,20.6µM*
COCCCNC(=O)C1CCN(c2nc(C)cc(C)n2)CC1,2.5%,10.7%,5.6%,8.8%,-11.1%,7.0%
Cc1ccc(S(=O)(=O)N2CCCCC2)cc1NC(=O)Cn1cnnn1,0.0%,-6.0%,0.0%,-2.9%,-18.2%,-2.5%
O=C(CSc1nnc(-c2ccccc2F)n1C1CC1)NCc1ccco1,-5.6%,-3.6%,5.6%,9.7%,18.7%,11.8%
Cc1cc(Sc2nnc(N)s2)c2ccccc2n1,2.91µM*,-100.9%,?,?,7.08µM*,1.84µM*
COC(=O)c1ccc(CNC(=O)Cn2cnc3c(SC)nc(N)nc32)cc1,?,-20.8%,-6.6%,-0.5%,?,23.1µM*
C/C(=N\NC(=S)Nc1c(C)cccc1C)c1cc2ccccc2o1,2.06µM*,-6.8%,-9.5%,-19.4%,?,3.26µM*
O=[N+]([O-])c1ccc(/C=N/Nc2nc(N3CCCCCC3)nc(N3CCCCCC3)n2)o1,?,-2.1%,?,?,-37.7%,25.9µM*

# Source: PubChem (National Center for Advancing Translational Sciences (NCATS))
